# About 11,000 (3.5%) of roughly 310,000 compounds were called active. Another 8% or so got no clear call; they are omitted. The call rests on the fitted dose curve; in most records, active means well fitted inhibition curve with a large enough effect; inconclusive means small, poorly fitted or top-dose-only effect, or effect the other way; inactive means flat fitted curve, though single readings scatter. What follows is part of a selection rich in actives, with near analogues and random picks from the rest. Entries that show only a call come without a potency.
# Assay: VP16 counterscreen qHTS for inhibitors of ROR gamma transcriptional activity;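 further: Gal4-VP16 expression switched on by copper sulfate through the metallothionein promoter; nearly all actives have a fitted effect of over 50% in size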
# Details: Drosophila S2 Gal4-VP16 UAS-luciferase, luminescence, 20 h; series mostly up to 53.6 µM
# Potency means the concentration at half of the fitted maximal effect.
row,SMILES,Potency
1,CCCOc1ccc(Cc2c(O)nc(SC)[nH]c2=O)cc1C,inactive
2,CCS(=O)(=O)N1Cc2ccccc2CC1C(=O)Nc1ccc(OC)cc1OC (stereo not given),inactive
3,COc1ccc(-c2c(C)cc3oc(=O)cc(-c4ccccc4)c3c2C)cc1OC,inactive
4,O=S(=O)(NC1CCCCC1N1CCC(O)CC1)c1ccc(Cl)cc1 (stereo not given),inactive
5,COc1ccc(/C=C/c2c(-c3cccc(C)c3)oc3ccc(-c4ccc5c(c4)OCO5)cc23)cc1,inactive
6,O=C(NNS(=O)(=O)c1ccc(F)cc1)C1CCCCC1,inactive
7,Cc1ccc(NC(=O)c2c(NC(=O)CCC(=O)O)sc3c2CCCCC3)cc1,inactive
8,O=C(NCC(=O)N1CCN(c2ncc(C(F)(F)F)cc2Cl)CC1)c1ccc(Br)o1,inactive
9,Oc1ccccc1C=NC1CCCCC1N=Cc1ccccc1O (stereo not given),inactive
10,Cc1cc(-c2n[nH]c(=S)n2-c2ccc(C)c(C)c2)no1,inactive
11,COc1ccc(OC)c(CNC(=O)Cn2nc(C)c3c(C)n(-c4ccc(C)cc4)nc3c2=O)c1,inactive
12,CC(=O)c1c(C)oc2ccc(NS(=O)(=O)c3ccc(C(=O)O)cc3)cc12,inactive
13,COc1ccc(OCC(=O)NNC(=O)c2ccc(-c3ccccc3)cc2)cc1,inactive
14,O=C(CSc1cccc2cccnc12)N/N=C/c1cccnc1,20 µM (active)
15,CCC(O)CNc1nc(-n2nc(C)cc2C)nc2sc3c(c12)CC(C)(C)OC3 (stereo not given),3.98 µM (active)
16,Oc1ccc(N=Nc2nccs2)c(O)c1,inactive
17,C(=N\n1cnnc1)/c1cccnc1,inactive
18,O=C1CCN(C(=S)NCCc2ccccc2)CC1,inactive
19,COc1cc(C(C(=O)NC2CCCC2)N(Cc2ccccc2)C(=O)c2snc(C(N)=O)c2N)ccc1O (stereo not given),inactive
20,CCOC(OCC)c1ccc(/C=C\c2nccc(N)n2)cc1,inactive
21,C/C(=N\NC(=O)c1ccoc1C)c1ccccc1O,0.708 µM (active)
22,CCOc1ccc(-n2c(SCC(=O)OC)nc3sc4c(c3c2=O)CCN(C)C4)cc1,inactive
23,O=C(N/N=C/c1ccoc1)c1ccc(Cl)cc1Cl,inactive
24,COCCCNC(=O)[C@H]1N2C(=O)c3ccccc3C2SC1(C)C (stereo not given in full),inactive
25,C/C(=N\Nc1nc2ccccc2[nH]1)c1cccs1,6.31 µM (active)
26,CC(=O)Nc1ccc(S(=O)(=O)N2N=NC3C2C2CC4C3(CN(C(=O)OC(C)(C)C)S4(=O)=O)O2)cc1 (stereo not given),inactive
27,COc1cccc(/C=C/c2ccc3ccccc3n2)c1OC(C)=O,5.01 µM (active)

row,SMILES,Potency
1,COc1ccccc1CCNS(=O)(=O)c1cc2c3c(c1)C(C)C(=O)N3CCC2 (stereo not given),inactive
2,Cc1cccc(N=Nc2c(C)[nH]n(-c3ccccc3)c2=O)c1,inactive
3,COc1ccc(CNC(=O)CN(Cc2ccccc2Cl)C(=O)c2csnn2)cc1,inactive
4,CCN(CC)c1ccc(C(=O)Nn2c(C)nc3ccccc3c2=O)cc1,inactive
5,COc1ccccc1Cn1c(CO)nc2ccccc21,inactive
6,CCN1CCN(C(c2cccnc2)c2cc(Cl)c3cccnc3c2O)CC1 (stereo not given),5.01 µM (active)
7,COc1ccc(-c2nn(-c3ccccc3)cc2/C=N/Nc2ccccn2)cc1OC,8.91 µM (active)
8,Cc1cc2[nH]ncc2cc1NC(=S)NC(=O)c1ccccc1,inactive
9,COc1cccc(/C=C2\Sc3ccc(C(=O)NCC4CCCO4)cc3N(C)C2=O)c1 (stereo not given),inactive
10,O=C(Nc1ccncc1)c1ccc(Cl)c([N+](=O)[O-])c1,inactive
11,Cc1cccc(NC(=O)C2CCCN(C(=O)Nc3ccc(F)cc3)C2)c1C (stereo not given),inactive
12,O=S(=O)(NCc1ccco1)c1cnc(Cl)c(Cl)c1,inactive
13,COc1cccc2c(N/N=C/c3ccco3)cc(C)nc12,inactive
14,COc1ccccc1OCC(=O)Nc1c2c(nn1-c1ccc(F)cc1)CS(=O)(=O)C2,inactive
15,Cc1ccc(CN2CCNC(=O)C2CC(=O)NCc2csc(C(C)C)n2)cc1 (stereo not given),inactive
16,Cc1cc(C)cc(NS(=O)(=O)Cc2ccccc2)c1,inactive
17,Cc1n[nH]c(=O)n1-c1ccc(Oc2ccccc2)cc1,0.891 µM (active)
18,Cc1onc(-c2ccccc2)c1C(=O)NNC(=S)NC(=O)c1ccc(F)cc1,2 µM (active)
19,O=C(/C=C/c1ccccc1[N+](=O)[O-])NCC1CCCO1 (stereo not given),inactive
20,CC(C)=CCCC(C)CN1CCC(n2nccc2NC(=O)c2ccccc2)CC1 (stereo not given),inactive
21,COC(=O)CNC(=O)c1ccc(OC2CCN(C(=O)C3CC3)CC2)cc1,inactive
22,CC(=O)c1nc2ccccc2n1Cc1ccccc1,inactive
23,CC1(C)Cc2c(sc(NC(=O)C(=O)N3CCOCC3)c2C#N)CO1,inactive
24,Cc1ccc(NC(=O)C2CCCN2S(=O)(=O)c2cccc3cccnc23)c(C)c1 (stereo not given),inactive
25,COc1ccc(C(=O)NC(=S)NNC(=O)CCc2ccccc2)cc1,15.8 µM (active)
26,O=S(=O)(ON(c1ccccc1)S(=O)(=O)c1ccccc1)c1ccccc1,inactive
27,CCN(CC)CCN(C(=O)c1ccc(S(=O)(=O)N2CCOCC2)cc1)c1nc2cc3c(cc2s1)OCCO3,inactive

row,SMILES,Potency
1,COc1ccc(CCC(C)N2CCc3ccccc3C2)cc1 (stereo not given),inactive
2,O=C(NCCN1CCOCC1)c1ccc(/C=C2\Sc3ccccc3N(Cc3ccc(F)cc3)C2=O)cc1,inactive
3,CCCNC(=S)N1CCC(NC(=O)c2ccc(OC)cc2)CC1,inactive
4,Cc1ccc(C)c(N2CCN(C(=O)CCCn3c(=O)c4cccn4c4cccnc43)CC2)c1,inactive
5,NC(=O)c1c(NC(=O)c2ccccc2)sc2c1CCCC2,inactive
6,CC(C)=C(NC(=O)c1ccccc1)C(=O)N/N=C(\C)c1ccccc1O,2.51 µM (active)
7,CCCc1ccc(OCC(O)CN2CCN(C(=O)OCC)CC2)cc1 (stereo not given),inactive
8,O=C(Nc1nnc(-c2ccccc2)o1)c1cc(-c2cccs2)nc2ccccc12,1 µM (active)
9,CCOC(=O)CSc1ccccn1,inactive
10,CC(C)C[C@H](NC(=O)C1CC(=O)N(c2ccc3c(c2)OCCO3)C1)C(=O)NC1CCCC1 (stereo not given in full),inactive
11,CCc1nccn1CCC(=O)N1CCCC(N2CCN(c3ccccc3F)CC2)C1 (stereo not given),inactive
12,Cc1ccc(-c2cc(C(=O)NN)n[nH]2)o1,inactive
13,CCOC(=O)c1c(S(=O)(=O)Nc2ccc(CN3CCC(C)CC3)cc2)c(C)n(C)c1C,inactive
14,Cc1ccc(SCc2c(C(=O)N/N=C/c3cccnc3)nnn2-c2nonc2N)cc1,inactive
15,COc1ccc(C2CC(c3ccc([N+](=O)[O-])cc3)=NN2C(C)=O)cc1 (stereo not given),inactive
16,COc1cc(C(=O)N[C@@H](C)C(=O)NCc2ccco2)cc(OC)c1OC,inactive
17,COC(=O)c1cc(S(=O)(=O)NCC2CCN(Cc3ccc(Cl)cc3)CC2)cn1C,inactive
18,COc1ccc(CNC(=O)CCCn2nc(C)c([N+](=O)[O-])c2C)cc1,inactive
19,O=C1CCC(C(=O)N2CCN(c3ccccc3Cl)CC2)CN1CC1CCCCC1 (stereo not given),inactive
20,CCOc1ccc(N(CC(=O)Nc2cccc(OC)c2)S(C)(=O)=O)cc1,inactive
21,CC(C)c1ccc(NC2CCCN(C(=O)c3ccncc3)C2)cc1 (stereo not given),1.58 µM (active)
22,COC(=O)c1ccc(NC(=S)Nc2cccc(C)n2)cc1,7.08 µM (active)
23,O=C(CSCc1ccccc1)N1CCc2ccccc21,inactive
24,CCOc1ccc(N(CC(=O)NCCc2ccc(F)cc2)S(=O)(=O)c2ccccc2)cc1,inactive
25,CCN1CCN(c2ccc(NC(=O)c3cnccn3)cc2)CC1,inactive
26,CCOCCCNc1c(CC)c(C)c(C#N)c2nc3ccccc3n12,inactive
